Assay outcomes: PubChem BioAssay, National Center for Advancing Translational Sciences (NCATS)
Shown are actives, neighbours in structure and some others; about 18% of the full set was active somewhere.
Six1-Eya2 inh: qHTS Assay for Inhibitors of the Six1/Eya2 Interaction. AID 651725, 2012. hit rate 0.56% among 360,000. activity change, % (test concentration not listed). AlphaScreen GST-Six1/His-Eya2 binding, biochemical; active compounds read low. Homeobox protein SIX1 (Homo sapiens) + Protein phosphatase EYA2 (Homo sapiens), …; in the data active means activity change below about -65%; inconclusive means mostly about -30% to -63%
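GST-Six1 + His-Eya2 (5X stock: 250/500 nM); Tris pH 8.0, 300 mM NaCl, 0.05% BSA, 0.02% Tween 20; GSH donor/Ni acceptor beads; 1 h 37 °C dark; AlphaScreen readout.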
IL1B secr inh: qHTS for Inhibitors of Inflammasome Signaling: IL-1-beta AlphaLISA Primary Screen; THP-1 LPS/ATP IL-1B secretion, AlphaLISA, 16 h; active compounds read low; activity change, % at 57.5 µM; hit rate 4.7% among 360,000; in the data active means activity change below about -50%; inconclusive means mostly about -30% to -49%
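THP-1 cells pretreated 1 hr with compounds (up to 57.5 uM final), then stimulated with LPS (250 ng/mL final) plus ATP (1.25 mM final); secreted IL-1B measured by AlphaLISA after 16 hr, decreased signal indicating inhibition.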
TDP1 block: qHTS Assay for Inhibitors of Tyrosyl-DNA Phosphodiesterase (TDP1). recombinant TDP1, AlphaScreen DNA substrate cleavage. AID 485290, 2010. Potency, µM (doses to about 130 µM), without a hit: top-dose activity change, negative = inhibition, hits mostly inhibitors. hit rate 0.28% among 350,000. Tyrosyl-DNA phosphodiesterase 1 (Homo sapiens), Q9NUW8; further: potency means the concentration at half of the fitted maximal effect; nearly all actives have a fitted effect of over 40% in size
Target sequence (Q9NUW8 whole entry, looked up): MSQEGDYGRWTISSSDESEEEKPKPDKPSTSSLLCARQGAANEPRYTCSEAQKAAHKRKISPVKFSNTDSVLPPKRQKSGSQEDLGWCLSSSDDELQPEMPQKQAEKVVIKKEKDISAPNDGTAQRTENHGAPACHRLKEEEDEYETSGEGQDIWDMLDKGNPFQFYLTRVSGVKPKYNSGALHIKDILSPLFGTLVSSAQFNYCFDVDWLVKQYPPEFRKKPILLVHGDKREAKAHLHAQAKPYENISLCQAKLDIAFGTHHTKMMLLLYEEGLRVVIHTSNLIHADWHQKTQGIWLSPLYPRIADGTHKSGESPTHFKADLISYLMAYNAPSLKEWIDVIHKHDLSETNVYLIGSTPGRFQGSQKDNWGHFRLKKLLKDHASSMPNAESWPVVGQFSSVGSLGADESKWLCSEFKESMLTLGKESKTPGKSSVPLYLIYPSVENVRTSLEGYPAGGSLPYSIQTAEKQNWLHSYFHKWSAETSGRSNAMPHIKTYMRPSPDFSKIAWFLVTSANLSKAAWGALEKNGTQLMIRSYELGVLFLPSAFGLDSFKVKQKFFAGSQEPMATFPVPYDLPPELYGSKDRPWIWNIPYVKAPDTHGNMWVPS
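Compounds were preincubated with Tdp1 (1 nM final) for 15 min at room temperature before substrate (15 nM final) started a 5 min reaction; beads (10 ug/ml final) were then added for 10 min before AlphaScreen detection.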
TDP1 cell noCPT: qHTS for Inhibitors of human tyrosyl-DNA phosphodiesterase 1 (TDP1): qHTS in cells in absence of CPT. DT40 Tdp1-/- hTDP1 cells, no CPT, ATP luminescence, 48 h. Potency, µM (highest dose often 46.2 µM), inactives show top-dose activity change, negative = growth inhibition, actives largely listed as inhibitors. hit rate 15% among 420,000; further: potency means the concentration at half of the fitted maximal effect; nearly all actives have a fitted effect of over 55% in size
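Compound effects on proliferation are scored in DT40 Tdp1-/-;hTDP1 cells in the absence of CPT. ATP levels (CellTiter-Glo luminescence) are recorded after a ≥48 hr, 37 °C incubation.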
CtBP-E1A blk: qHTS Assay for Inhibitors of the CtBP/E1A Interaction | CtBP / adenovirus E1A interaction (AlphaScreen) | AlphaScreen GST-E1A/His-CtBP binding, 1536-well; active compounds read low | activity change, % (concentration not given with the values) | hit rate 0.49% among 340,000 | AID 651724, 2012; in the data active means activity change below about -65%; inconclusive means mostly about -30% to -63%
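AlphaScreen with 125 nM GST-E1A and 125 nM His-CtBP (5X stocks) in Tris pH 8.0, 300 mM NaCl, BSA, Tween 20, TCEP. Compounds preincubated 2 h at 37 deg C, then glutathione donor/nickel acceptor beads added for 1 h at 37 deg C in dark.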
TDP1 cell CPT: qHTS for Inhibitors of human tyrosyl-DNA phosphodiesterase 1 (TDP1): qHTS in cells in presence of CPT; chicken DT40 Tdp1-/-;hTDP1 cells + 20 nM CPT, ATP luminescence, 48 h; Potency, µM (doses to about 46.2 µM), inactives show at the top dose activity change, negative = growth inhibition, usual class: inhibitors; hit rate 12% among 420,000; AID 686979, 2013; further: potency means the concentration at half of the fitted maximal effect; nearly all actives have a fitted effect of over 55% in size
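Cell growth measured by CellTiter-Glo luminescence after a minimum 48 h, 37 C compound exposure with 20 nM CPT in Tdp1-knockout DT40 cells stably expressing hTDP1, seeded 400/well; qHTS titration format.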
* marks the source's active call; other numbers are inactive results; ? = inconclusive; nt = no result given; [ ] = remark or other dose. Unless noted, the call rests on the fitted dose curve; in most records, active means well fitted curve in the direction sought with a large enough effect; inconclusive means small, poorly fitted or top-dose-only effect, or another doubt; inactive means no such curve, though single readings can be large; an effect the other way counts as inactive or inconclusive. On the % scale 0 is the no-effect control and ±100 the full control effect.

SMILES	Six1-Eya2 inh	IL1B secr inh	TDP1 block	TDP1 cell noCPT	CtBP-E1A blk	TDP1 cell CPT
COC(=O)c1cc(OC)c(OC)cc1N	4	-27	5%[56.1 µM]	-1%	-2	-2%
O=C(NCCc1ccccc1)/C(=C/c1ccco1)c1ccccc1	1	-9	4%	?	3	26µM*
O=C1CSC(c2cccc(Cl)c2Cl)N1c1ccccn1 (configuration not stated)	3	16	-2%	15%	0	-3%
O=C(CCc1nc(-c2ccccc2Cl)no1)NC1CCCCC1	4	9	nt	21µM*	2	?
CSc1cc(CS(=O)(=O)c2ccccc2)nc(-c2ccccc2)n1	0	19	0%	2%	4	-7%
CCc1nn(C(C)C(=O)NCCN2CCCCCC2)c(=O)c2cc3occc3n12 (configuration not stated)	4	18	5%	18%	6	5%
COc1ccc(CCN(C)C(=O)COc2ccc(N(C)S(=O)(=O)c3ccc(C)cc3)cc2)cc1OC	-2	-9	nt	?	-7	?
CCN1CCN(c2cc(C)c3cc(NC(=O)c4cncc(Br)c4)ccc3n2)CC1	1	-54*	10%	?	-13	?
CCOc1c(CC2C(=O)Nc3ccc(Br)cc32)cccc1OC (configuration not stated)	nt	nt	-2%	16µM*	nt	?
COc1ccc2cc(C(=O)NCc3ccccc3)c(=Nc3ccc(C(=O)O)cc3)oc2c1	5	9	0%	13µM*	nt	?
Cc1cccc2c1-c1sc(C(=O)N3CCN(c4ccccc4)CC3)cc1CO2	nt	nt	4%	16µM*	nt	8.2µM*
O=C1C=CC2C(c3ccc4c(c3)OCO4)CC1N2Cc1ccccc1 (configuration not stated)	3	-18	-5%	6.5µM*	-7	8.2µM*
O=C(COc1ccc2ccc(=O)oc2c1)Nc1cccnc1	3	-3	1%	0%	nt	6%
COC(=O)[C@@]12C[C@@H](CC(=O)NCC3CCCCC3)C(=O)N(Cc3ccc4c(c3)OCO4)C1=CCC(C)(C)C2	-10	-54*	nt	?	-13	?
CCOCCCN(C(=O)Cn1nnc(-c2ccc(C)o2)n1)C(C(=O)NC1CCCC1)c1ccco1 (configuration not stated)	16	-13	nt	-8%	4	4%
C=C1C(=C/C=C2\CCC[C@]3(C)[C@@H]([C@H](C)/C=C/[C@@H](O)C4CC4)CC[C@@H]23)C[C@@H](O)C[C@@H]1O	nt	nt	nt	27µM*	nt	24µM*
CCCN(CCC)C(=O)Cn1c(=O)n(-c2ccc(Cl)cc2)c(=O)c2c3c(sc21)CCCC3	nt	nt	-1%	-2%	nt	-26%
COCCCNC(=O)C1CCN(C(=O)c2ccc(-n3ccc4ccccc43)s2)CC1	nt	nt	0%	16µM*	nt	18µM*
O=C(Cn1c2[n+](c3ccc(C(F)(F)F)cc31)CCCCC2)Nc1ccccc1	3	-13	2%	-29%	9	?
CCOC(=O)c1sc2ccc(S(=O)(=O)N3CC(C)CC(C)C3)cc2c1N (configuration not stated)	1	18	-3%	13µM*	0	?
CC(=O)[C@H]1CCC2C3CC=C4C[C@@H](O)CC[C@]4(C)C3CC[C@@]21C (some centres not stated)	6	17	0%	?	6	18µM*
COc1ccc(N2Cc3cccc(C(=O)O)c3C2=O)cc1	-3	4	8.9µM*	-16%	1	-17%
O=C(Nc1ccc2oc(-c3ccc4ccccc4c3)nc2c1)c1ccc2c(c1)OCCO2	-13	1	-7%	8.2µM*	-11	5.8µM*
CN(NS(=O)(=O)c1ccc(Br)cc1)c1nc(C(F)(F)F)nc2ccccc12	0	-55*	2%	?	10	23µM*
CCOc1cc(/C=N/NC(=O)CSc2cccc3cccnc23)ccc1O	-66*	13	5%	?	-74*	0%
SMILES	Six1-Eya2 inh	IL1B secr inh	TDP1 block	TDP1 cell noCPT	CtBP-E1A blk	TDP1 cell CPT
CCOc1ccccc1OCCCC(=O)N1CCN(S(=O)(=O)c2ccc(Cl)cc2)CC1	-1	-12	3%	18µM*	-1	?
COc1cc2c(cc1OC)C(=O)N1[C@H]3c4cc(C)ccc4OC[C@@H]3[C@H](c3ccccc3)[C@]1(C)C(=O)N2	-10	-51*	2%	21µM*	-8	18µM*
COc1cccc(OCc2nc3ccccc3n2C)c1	nt	nt	5%	?	nt	?
CCOC(=O)N1CCc2c(sc3c2c(=O)n(-c2ccc(CC)cc2)c(=O)n3CC(=O)NCC2CCCO2)C1 (configuration not stated)	13	50	6%	1.3µM*	nt	4.6µM*
OC(CN1CCOCC1)Cn1c2ccccc2c2ccccc21 (configuration not stated)	1	-7	nt	?	nt	5%
COc1cccc(CNC(=O)c2cc(-c3ccc(Cl)s3)nc3ccccc23)c1	nt	nt	0%	?	nt	?
O=C(CC1(O)C(=O)N(Cc2ccccc2Cl)c2ccccc21)c1ccco1 (configuration not stated)	-1	35	0%	3.7µM*	6	3.3µM*
O=C(Nc1ccnn1C1CCN(C(=O)c2ccc(Cl)c(F)c2)CC1)C1CCOC1 (configuration not stated)	3	0	2%	17%	-1	-5%
COc1ccc(C(O)c2nc(-c3ccncc3)cs2)cc1 (configuration not stated)	15	46	nt	10µM*	-12	18µM*
CCOC(=O)c1[nH]c(C)c(C(=O)Nc2cc(OC)ccc2OC)c1C	-15	76	8%	0.56µM*	-17	0.79µM*
O=C(CC(=O)c1ccccn1)c1ccccc1	?	60	nt	16µM*	?	21µM*
Cc1ccc(NC(=O)CN(C)S(=O)(=O)c2cccc3cccnc23)cc1F	0	-7	0%	?	-11	?
O=C(c1cccs1)N1N=C(c2ccccc2)CC1c1ccccc1O (configuration not stated)	8	-79*	nt	?	-1	-3%
CCCCNC(=O)C1CCC(CNS(=O)(=O)c2ccc(C)cc2)CC1 (configuration not stated)	5	16	2%	-15%	-1	-2%
C/C(=N\NC(=O)C1CC1c1ccccc1)c1ccc(C)s1 (configuration not stated)	4	10	-3%	-27%	0	?
